Screening data deposited in PubChem by National Center for Advancing Translational Sciences (NCATS).
Most compounds without a hit are left out; they make up all but 0.43% or so of the library.
GLA inh pH 4.5: qHTS Assay for Inhibitors of Human alpha-Galactosidase at pH 4.5; activity change, negative = inhibition, % at 105 µM; purified enzyme, 4-MU-alpha-Gal fluorescence, pH 4.5; Alpha-galactosidase A (Homo sapiens), P06280; 230,000 tested, under 10 active;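 note: 0% = full activity with enzyme and -100% = basal without enzyme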
Target sequence (P06280 whole entry, looked up): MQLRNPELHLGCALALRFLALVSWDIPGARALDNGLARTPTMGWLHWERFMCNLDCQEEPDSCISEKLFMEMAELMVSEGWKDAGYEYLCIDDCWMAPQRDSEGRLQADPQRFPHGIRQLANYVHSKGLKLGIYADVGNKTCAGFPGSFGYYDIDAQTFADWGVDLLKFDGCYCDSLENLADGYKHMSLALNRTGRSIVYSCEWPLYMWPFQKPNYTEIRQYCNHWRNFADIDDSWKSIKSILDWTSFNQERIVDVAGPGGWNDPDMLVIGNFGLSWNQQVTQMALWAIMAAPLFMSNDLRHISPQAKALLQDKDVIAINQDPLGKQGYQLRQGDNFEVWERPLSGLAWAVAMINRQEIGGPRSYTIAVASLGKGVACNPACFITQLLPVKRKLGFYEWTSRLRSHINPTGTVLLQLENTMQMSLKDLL
GAA inhib: qHTS Assay for Inhibitors of Human alpha-Glucosidase as a Potential Chaperone Treatment of Pompe Disease. purified human GAA, 4-MU-alpha-glucoside fluorescence. Potency, µM (highest dose often 76.9 µM), for the others: at the highest dose activity change, negative = inhibition, most hits filed as inhibitors. 200,000 compounds, 0.005% hits. AID 1466, 2008. Lysosomal alpha-glucosidase (Homo sapiens), P10253;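 note: potency is the fitted concentration of half-maximal effect; plate controls were uninhibited enzyme wells for no effect and no-enzyme background for full effect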
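Fluorogenic assay: 4 nM human alpha-glucosidase with 400 uM 4-methylumbelliferyl-alpha-D-pyranoside in 50 mM citrate/phosphate, 0.005% Tween-20, pH 5.0, 20 min at room temperature. Compounds tested up to 77 uM; AC50 from Hill fits.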
GAA spleen mod: qHTS Assay for Inhibitors and Activators of Human alpha-Glucosidase From Spleen Homogenate. Lysosomal alpha-glucosidase (Homo sapiens), P10253. Potency, µM (series often up to 79.9 µM), for inactives: top-dose activity change, negative = inhibition, most hits filed as inhibitors. human spleen homogenate, 4-MU-alpha-glucoside fluorescence. 240,000 compounds, 0.006% hits;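 note: potency is the fitted concentration of half-maximal effect; 0% = enzyme with vehicle and -100% = no enzyme basal signal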
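Human spleen homogenate (1 ug) incubated with compounds and 1 mM 4-methylumbelliferyl-alpha-D-glucopyranoside in pH 5.0 citrate/phosphate buffer, 37 C, 40 min. Stopped at pH 10; 4-MU fluorescence (Ex 365/Em 440 nm); AC50 by Hill fit.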
GLA spleen mod: qHTS Assay for Inhibitors and Activators of Human alpha-Galactosidase From Spleen Homogenate; human spleen homogenate, 4MU-alpha-Gal fluorescence, 40 min; Potency, µM (top dose mostly 80 µM), for the others: at the top dose activity change, negative = inhibition, most hits filed as inhibitors; 240,000 compounds, 0.008% hits; Alpha-galactosidase A (Homo sapiens), P06280;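 note: potency is the fitted concentration of half-maximal effect; 0% = enzyme with vehicle and -100% = no enzyme basal signal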
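qHTS titration in buffer at pH 5.0. Alpha-galactosidase activity in spleen homogenate was measured via 4-methylumbelliferone release from 1 mM fluorogenic substrate after 40 min at 37C and a pH 10 stop. AC50 came from Hill fits of control-normalized data.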
GAA glycogen: qHTS Assay for Inhibitors and Activators of Human alpha-Glucosidase Cleavage of Glycogen; Lysosomal alpha-glucosidase (Homo sapiens), P10253; recombinant GAA, glycogen substrate, Amplex Red glucose oxidase fluorescence; Potency, µM (highest dose often 76.4 µM), inactives show at the highest dose activity change, negative = inhibition, most hits filed as inhibitors; 300,000 compounds, 0.38% hits; AID 2100, 2009;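 note: potency is the fitted concentration of half-maximal effect; 0% = full enzyme reaction and -100% = no-enzyme basal signal; the screen sought inhibitors and activators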
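qHTS, 1536-well; enzyme 4 nM final; cpd up to 77 uM; substrate bovine liver glycogen 30 ug; 50 mM citrate/phosphate pH 5.0, 0.01% Tween-20; 37 C, 40 min; Amplex Red detection 45 min RT; Hill fit → AC50.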
N370S GC: qHTS Assay for Inhibitors and Activators of N370S glucocerebrosidase as a Potential Chaperone Treatment of Gaucher Disease; Potency, µM (doses to about 59.4 µM), without a hit: top-dose activity change, negative = inhibition, actives largely listed as inhibitors; N370S GC spleen homogenate, 4MU-glucoside fluorescence; 330,000 compounds, 0.092% hits;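 note: potency is the fitted concentration of half-maximal effect; 0% = full enzyme activity and -100% = no enzyme basal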
An asterisk follows results filed as active; ? = inconclusive; / = no result shown; [ ] = dose if it differs, or a comment. Calls come from the whole dose curve; as a rule, active = well fitted curve in the direction sought with a large enough effect; inconclusive = small, poorly fitted or top-dose-only effect, or another doubt; inactive = no such curve, though single readings can be large; an effect the other way counts as inactive or inconclusive.

SMILES	GLA inh pH 4.5	GAA inhib	GAA spleen mod	GLA spleen mod	GAA glycogen	N370S GC
O=C(c1ccc2c(c1)N(Cc1ccccc1F)C(=O)c1ccccc1S2)N1CCOCC1	3	/	4%	-1%	-4%	-2%
CC(C)(C)NC(=S)Nc1ccc(Br)cc1	-11	-14%	-4%	-4%	-12%	7%
CN=C(N)NCCCC(N)C(=O)O (configuration not stated)	-9	/	-9%	-10%	/	1%
C=CCc1c(C)nc(-c2ccccc2)nc1Nc1ccc(O)cc1	-3	2%	-5%	-2%	3%	14µM*
COc1ccc(N(C(=O)c2ccc(C)cc2)S(=O)(=O)c2ccc(Cl)cc2)cc1	/	/	/	/	7%[76.3 µM]	/
Cc1ccc2nc(-c3ccc(SCC(=O)N4CCc5ccccc54)nc3)[nH]c2c1	-4	4%	-3%	4%	-6%	3.2µM*
COCCN(CC(=O)NCc1ccccc1)C(=O)CCC(=O)Nc1ccccn1	1	-7%	2%	7%	-10%	6%
Cc1c(NC(=O)OCCNC(=O)Nc2ccccc2)sc(=S)n1C	-8	-11%	13%	5%	?	?
CNc1ccc(-c2nc(-c3ccccn3)no2)cc1[N+](=O)[O-]	/	/	/	/	17%[76.3 µM]	/
COC(=O)C1CSc2[nH]c(=O)sc2C1c1ccc(OC)c(OC)c1 (configuration not stated)	6	10%	-6%	2%	18µM*	-5%
C#CCOCCOCCOCCNc1nc(N2CCN(C(=O)CCCCCCCCCCNC(=O)[C@H](CCCCN)n3cc(C[C@@H](C)CC)nn3)CC2)nc(N2CCN(C(=O)CCCCCCCCCCNC(=O)[C@H](CCCN=C(N)N)n3cc(C[C@@H](C)CC)nn3)CC2)n1	/	/	/	/	/	6.3µM*
COc1ccc(S(=O)(=O)N2CCC(C(=O)NCCN3CCOCC3)CC2)cc1C	/	/	/	/	/	-19%
Oc1ccc(/C=N/NC(=S)N/N=C/c2ccc(O)cc2)cc1	3	5%	2%	-16%	3.5µM*	-4%
C/C(=N\NC(=O)CSCc1ccccc1Cl)c1cc(O)ccc1O	-5	2%	2%	11%	35µM*	-6%
CC(C)c1ccc(/C=N/Nc2cc(N3CCOCC3)nc(N3CCOCC3)n2)cc1	-10	-8%	2%	4%	-5%	-12%
COc1ccc(Nc2nc(C)c(-c3ccccc3)s2)cc1	-4	-9%	-2%	3%	14µM*	-7%
Oc1ccc(Nc2ccnc3cc(Cl)ccc23)cc1	-12	/	-10%	6%	13µM*	?
Cc1ccc(-n2c(=O)c3ccc(C(=O)NCc4ccco4)cc3n(Cc3ccc(Cl)cc3)c2=O)cc1	/	/	/	/	21%[76.3 µM]	/
NC(=O)c1ccc[n+](CC(=O)c2ccccc2)c1	-1	/	-9%	0%	-5%	-14%
COc1cc(CNc2ccc(N3CCOCC3)cc2)cc(Br)c1OC	-2	3%	-20%	2%	45µM*	-10%
CCNc1nc(NCC)nc(N(C)N)n1	6	-2%	1%	8%	35µM*	4%
Cc1ccc(S(=O)(=O)N(C)CCCC(=O)Nc2ccc(F)cc2)cc1	-9	-5%	3%	9%	1%	8%
O=C(COc1ccccc1[N+](=O)[O-])N/N=C/c1ccc(O)c([N+](=O)[O-])c1	2	-3%	-3%	2%	3%	15%
COc1cc(/C=C/c2nc3ccccc3s2)cc(OC)c1O	-13	-10%	-11%	-6%	18µM*	-10%
Cc1ccc(NC(=S)NNC(=S)NCc2ccccc2)cc1	1	-4%	-6%	-11%	32µM*	10%
SMILES	GLA inh pH 4.5	GAA inhib	GAA spleen mod	GLA spleen mod	GAA glycogen	N370S GC
Cc1c(Cc2ccccc2)c(=O)oc2c(O)c(O)ccc12	5	-9%	3%	1%	5µM*	-10%
CCOC(=O)c1ccc(Nc2nc(C)cc(C)n2)cc1	/	/	/	/	-7%	0%
CC(=O)n1cc(N(C(=O)CCl)c2ccc(Cl)cc2)c2ccccc21	-8	/	0%	6%	-9%	16µM*
COC(=O)C1=C(N)Oc2cc(C)n(Cc3ccco3)c(=O)c2C1c1cccc(Cl)c1 (configuration not stated)	-7	-10%	-3%	-7%	0%	12%
CCCc1cc(=O)[nH]c(SCC(=O)NCc2ccc3c(c2)OCO3)n1	/	/	/	/	1%	-2%
Cc1csc(=S)n1-c1ccccc1	11	1%	-11%	-13%	2%	8%
O=C(O)c1ccc(Nc2cccc(F)c2)c([N+](=O)[O-])c1	/	/	/	/	6%	-17%
N#CC(=C=[N-])c1nc2ccccc2nc1-[n+]1cccc(NC(=O)c2ccc(F)cc2)c1	3	2%[15.4 µM]	3%	9%	2%	4%
C(=N\Nc1nc2ccccc2[nH]1)/c1ccccc1	9	-2%	-15%	0%	?	-27%
Cc1cc(C(F)(F)F)nc(SCc2ccc(C(=O)O)o2)n1	0	-11%	3%	10%	-1%	-20%
CC(=O)c1cc2c(O)c(O)ccc2o1	2	0%	-7%	2%	31µM*	-7%
COc1cccc(NC(=O)CN2C(=O)C3(OCCCO3)c3ccccc32)c1	-6	1%	-8%	3%	-4%	7%
CC(C)Nc1nc(NC(C)C)nc(N(C)N)n1	2	-3%	1%	4%	28µM*	/
Cc1ccc(C(=O)Nc2cc(Cl)ccc2Oc2ccccc2)cc1[N+](=O)[O-]	4	2%	3%	3%	5%	12%
CC(=O)c1ccc2c(c1)Nc1ccccc1S2	-3	-2%	-5%	-10%	31µM*	3%
CCOc1ccc(-c2cc3nc(C4CCN(C(=O)OC(C)(C)C)CC4)c(C(=O)Nc4ccc(C)cc4C)cn3n2)cc1	/	/	/	/	35µM*	/
C/C=C/c1cc(CN2CCN(c3ccc(OC)cc3)CC2)c(O)c(OC)c1	-5	-3%	-2%	-2%	14µM*	15%
Cc1ccc(C)c(NC(=S)NNC(=O)c2ccco2)c1	-9	0%	0%	9%	22µM*	-5%
Cc1ccc(S(=O)(=O)c2cc(Nc3ccccc3)ccc2O)cc1	/	/	/	/	/	-2%
C/C(=N\N1CCN(C)CC1)c1ccc(Cl)c(Cl)c1	5	4%	2%	1%	28µM*	-2%
COc1ccc(CCNC(=O)CCCCn2c(=O)c3ccccc3n(CC(=O)Nc3c(C)cccc3C)c2=O)cc1OC	/	/	/	/	-2%[76.3 µM]	/
O=C(NNC(=O)c1cc(O)c(O)c(O)c1)NC1CCCCC1	10	-6%	-10%	-2%	7.9µM*	4%
